In the library only some 0.08% were active in any assay of this set; here they are far more common.
RGS4 inhibitor – Inhibitors of Regulator of G Protein Signaling (RGS) 4: qHTS; Regulator of G-protein signaling 4 (Homo sapiens), P49798; Transcreener GDP fluorescence polarization, RGS4-accelerated GTP hydrolysis; Potency, µM (highest dose often 114 µM), without a hit: at the highest dose activity change, negative = inhibition, hits mostly inhibitors; actives 0.039% (n = 390,000); AID 504845, 2011; further: on the % scale 0 is the no-effect control and ±100 the full control effect; nearly all actives have a fitted effect of over 75% in size
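MLSMR compounds (23 nl, pin-transferred) preincubated 10 min at room temperature with a 500nM (2x) first reagent, then RGS4 at 900nM (2x) plus Transcreener GDP mix added; fluorescence polarization (620/688 nm) read before and after 90 min at 30 °C.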
USP2a inh – qHTS Assay for Inhibitors of Ubiquitin-specific Protease USP2a Using CHOP2 as the Reporter; Ubiquitin carboxyl-terminal hydrolase 2 (Homo sapiens), O75604; USP2 core, Ub-CHOP2 coupled fluorogenic reporter, 485/531; Potency, µM (titrated, usually from 38.3 µM), for inactives: at the highest dose activity change, negative = inhibition, hits mostly inhibitors; actives 0.01% (n = 330,000); AID 463254, 2010;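 further: plate controls were DMSO wells for no effect and full inhibition by NEM control for full effect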
Target sequence (O75604 whole entry, looked up): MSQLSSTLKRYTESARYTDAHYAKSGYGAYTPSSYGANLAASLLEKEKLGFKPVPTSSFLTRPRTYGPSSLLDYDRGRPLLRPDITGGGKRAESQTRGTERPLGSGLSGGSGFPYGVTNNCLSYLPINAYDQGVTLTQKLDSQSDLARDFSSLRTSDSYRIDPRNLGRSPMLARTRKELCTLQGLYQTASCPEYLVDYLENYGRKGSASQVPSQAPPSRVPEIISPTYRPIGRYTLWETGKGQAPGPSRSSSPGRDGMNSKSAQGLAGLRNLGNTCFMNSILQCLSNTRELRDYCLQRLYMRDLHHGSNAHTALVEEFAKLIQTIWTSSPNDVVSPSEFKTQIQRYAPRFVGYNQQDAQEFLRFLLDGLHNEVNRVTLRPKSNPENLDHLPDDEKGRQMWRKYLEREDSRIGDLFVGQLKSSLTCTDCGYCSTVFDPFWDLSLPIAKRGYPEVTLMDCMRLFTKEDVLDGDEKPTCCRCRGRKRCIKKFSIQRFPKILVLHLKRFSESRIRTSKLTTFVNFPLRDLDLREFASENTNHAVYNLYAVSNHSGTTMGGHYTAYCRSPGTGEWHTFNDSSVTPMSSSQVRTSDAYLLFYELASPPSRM
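Deubiquitinase activity read as fluorescence (485/531 nm) after Ub-CHOP2 cleavage activates the enterokinase reporter on its substrate; USP2 core 10nM, Ub-CHOP2 and substrate 25nM each, 30min compound preincubation then 60min RT; data normalized to NEM, curves fitted.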
Eya2 inh – qHTS Assay for Inhibitors of the Phosphatase Activity of Eya2; actives 0.006% (n = 330,000); Protein phosphatase EYA2 (Homo sapiens), O00167; recombinant Eya2, OMFP fluorescence dephosphorylation (OMFP is methylfluorescein phosphate); Potency, µM (doses to about 76.9 µM), inactives show at the top dose activity, negative = inhibition, most hits filed as inhibitors; further: on the % scale 0 is the no-effect control and ±100 the full control effect
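Eya2 (0.2 uM) preincubated 10 min at ambient with compound, then OMFP substrate added at 50 uM; 10 min reaction in 50 mM HEPES pH 7.5, 50 mM NaCl, 5 uM MgCl2, 0.05% BSA, 1 mM DTT. Fluorescence read at Ex 485/Em 525 nm.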
ERG-DNA inh – qHTS for Small Molecule Inhibitors of the ERG Ets/DNA interaction | AID 624246, 2012 | fluorescence polarization, His-ERG Ets domain / labelled DNA | Potency, µM (doses to about 76.9 µM), for inactives: at the top dose FP activity, negative = inhibition, actives largely listed as inhibitors | Transcriptional regulator ERG (Homo sapiens), P11308 | actives 0.028% (n = 370,000); active means well fitted inhibition curve with a large enough effect in the polarisation, with a control signal flat; inconclusive means small, poorly fitted or top-dose-only effect, or effect the other way, or a change in a side signal; inactive means no such curve, though single readings can be large or run the other way; the % refers to the polarisation;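 further: polarization taken with two DNA probes labelled with fluorescein and Texas red; % of control where 0% means no effect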
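His-tagged ERG Ets domain (1 uM in the protein solution; 300mM KCl, 50mM Tris-HCl, 1mM EDTA, 1mM DTT, pH 7.5) received compound, then a probe mix of 5 nM fluorescein-DNA and 100nM Texas-615-DNA. Fluorescence polarization was read for both dyes.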
An asterisk follows results filed as active; i = inactive; ? = inconclusive; · = no result given; ! = not confirmed by another sample; [ ] = another dose, or the depositor's remark. Unless noted, the call rests on the fitted dose curve; in most records, active means well fitted curve in the direction sought with a large enough effect; inconclusive means small, poorly fitted or top-dose-only effect, or another doubt; inactive means no such curve, though single readings can be large; an effect the other way counts as inactive or inconclusive. Potency means the concentration at half of the fitted maximal effect.

SMILES	RGS4 inhibitor	USP2a inh	Eya2 inh	ERG-DNA inh
NC(Cc1cc(O)c(O)cc1O)C(=O)O (stereo not drawn)	3µM*	?	-21%	·
CCC1C(=O)OCC1Cc1cncn1C (stereo not drawn)	27µM*!	·	-4%	·
N[C@@H](Cn1ccc(=O)n(Cc2ccc(C(=O)O)cc2)c1=O)C(=O)O	8.4µM*	·	·	·
O=C(O)c1cc[c]([Hg][Cl])cc1	6.7µM*!	-2%	-1%	6%
COc1ccc(OC)c(NC(=O)Cn2cc(C(=O)c3ccccc3F)c3ccccc32)c1	1%	·	·	1%
CCOC(=O)Nc1ccc(NCc2ccc(F)cc2)nc1N	8.4µM*	?	50µM*!	17%
Cc1ccc2cc3c(ccc4ccccc43)c3c2c1CC3	-110%[56.9 µM]	·	·	·
CC1CCCN(c2ccc(C(=O)N3CCC4(CC3)OCCO4)cc2[N+](=O)[O-])C1 (stereo not drawn)	-10%	1%	8%	26%
O=C1/C(=C\c2ccccc2)C[C@@]2(O)[C@H]3Cc4ccc(O)c5c4[C@@]2(CCN3CC2CC2)[C@@H]1O5	i	·	·	·
NC(=O)CSc1nc2cc(S(=O)(=O)N3CCOCC3)ccc2o1	?	-2%	-12%	6%
N.N.N.N.N.N.N.N.N.N.N.N.N.N.O.O.[Ru+4].[Ru+5].[Ru+5]	19µM*	·	?	·
NC(=O)CI	19µM*	·	-1%	·
NS(=O)(=O)c1cc(C(=O)OCC(=O)Nc2ccc3[nH]c(=O)[nH]c3c2)ccc1Cl	?	0%	2%	1%
CC(C)CC1C(=O)N2CCC[C@H]2[C@]2(O)O[C@](NC(=O)[C@@H]3C=C4c5cccc6[nH]c(Br)c(c56)C[C@H]4N(C)C3)(C(C)C)C(=O)N12 (stereo partly drawn)	11%	·	·	·
N[C@@H](Cc1cc(I)c(O)c(I)c1)C(=O)O	-47%	1%	5%	?
COc1cccc(C2CCN(CC(=O)Nc3cc(Cl)ccc3OC)CC2O)c1 (stereo not drawn)	-12%	2%	0%	20µM*
COc1ccc(C(=O)O)cc1OC	11%	·	·	-3%
Clc1cncc(N2CCNCC2)n1	4.2µM*	·	·	·
CN1CC[C@@]2(C)c3cc(O)ccc3N(C)C12 (stereo partly drawn)	21µM*	·	-22%	·
CC1=C(O)C(=O)[C@@H]2O[C@@H]2C1=O	i	·	·	·
Oc1ccc2c3c1O[C@H]1c4oc5ccccc5c4C[C@@]4(O)C(C2)N(CC2CC2)CC[C@]314	i	·	·	·
CC[C@H](Oc1ccc(Cl)cc1)C(=O)OC1C[C@H]2CC[C@@H](C1)N2C (stereo partly drawn)	176%[56.9 µM]	·	·	·
NCCCNCCSP(=O)(O)O	-12%[56.9 µM]	·	-3%	·
Clc1ccc(N2CCNCC2)nn1	-26%	4%	5%	3%
Cc1cc(C(C#N)c2ccc(Cl)cc2)c(Cl)cc1NC(=O)c1cc(I)cc(I)c1O (stereo not drawn)	?	2%	10%	11%
SMILES	RGS4 inhibitor	USP2a inh	Eya2 inh	ERG-DNA inh
CN(N=O)c1ccc(O)c(O)c1	6µM*	·	7%	·
NC(N)=Nc1ccc2[nH]c3c(c2c1)C[C@@]1(O)[C@H]2Cc4ccc(O)c5c4[C@@]1(CCN2CC1CC1)[C@H]3O5	24µM*	0%	4%	8%
CN1CCCCC1c1cccnc1 (stereo not drawn)	38µM*	·	·	·
C=C(C)[C@@H]1CC[C@]2(C(=O)O)CC[C@]3(C)[C@H](CCC4[C@@]5(C)CC[C@H](O)C(C)(C)[C@@H]5CC[C@]43C)[C@@H]12 (stereo partly drawn)	i	·	·	·
C=C1C(=O)O[C@@H]2C[C@@H](C)[C@@H]3C=CC(=O)[C@@]3(C)[C@@H](O)[C@H]12	21µM*	10%	-11%	-1%
CC(C)(C)C(=O)OC1=CN(Cc2ccccc2)S(=O)(=O)c2ccccc21	?	·	·	3%
COC1C(C)OC(OC2CC(C)(O)Cc3cc4c(c(O)c32)C(=O)c2c(O)cc3c(c2C4=O)OC2OC3(C)C(O)C(N(C)C)C2O)C(OC)C1(C)OC (stereo not drawn)	-43%	·	·	7.1µM*
CCOC(=O)C1CCCN(c2ccc([N+](=O)[O-])c3nonc23)C1 (stereo not drawn)	18%	?	?	3.2µM*
S=C(S)N1CCCC1	5.3µM*!	2%	1%	-3%
CC[n+]1c(-c2ccccc2)c2cc(N)ccc2c2ccc(N)cc21	-7%	·	·	16µM*
Oc1cc2c(cc1O)[C@H]1c3ccccc3CN[C@H]1CC2	240%[56.9 µM]	·	·	·

Source: PubChem
